± gives the standard deviation.
Tested on: MILI (PIWIL2) piRISC loaded with L1MC piRNA (26 nt)
Assay: pre-steady-state target cleavage rate (min^-1); guide: L1MC piRNA 5'p-UAACUAAAUACUAUGCAAGCUGUAGG; MIWI and MILI are mouse PIWI proteins and EfPiwi is from a freshwater sponge; tags in brackets are library labels; higher = faster piRNA-guided slicing of the target
Summary of the method: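 A transcribed, DNA-blocked target RNA library […] was incubated at 33 °C for 0–8 or 0–960 min with 1 nM active affinity-purified piRISC carrying one synthetic guide, in HEPES–potassium acetate buffer with or without 500 nM GTSF1 partner protein. Uncleaved targets were then sequenced and normalised to depth and to weakly complementary targets. Data from three trials were pooled, with k3 capped at 0.0001 min^-1, and a burst-and-steady-state fit yielded the pre-steady-state cleavage rate.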

[1] = auxiliary factor: 500 nM mouse GTSF1
[2] = auxiliary factor: none (no GTSF1)
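Also: 1 nM active piRISC with 0.1 nM target library at 33 °C single turnover.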

Sequence | pre-steady-state target cleavage rate [1] | pre-steady-state target cleavage rate [2]
UCCUGGAUGUCGUUGCAUAGUCAUUUAGUUA | 0.00441 ± 0.0039 | 0.00434 ± 0.0028
UCCUGGAUGAGCUUGGUUAGUAUUUAGUAA | 0.175 ± 0.027 | 0.0063 ± 0.0023
UCCUGGAUGUCGAAGCAUAGUAUUUGGUUA | 0.0178 ± 0.0055 | 0.00505 ± 0.0019
UCCUGGAUGUGCUUGGAUAGUAUAUAGUUA | 0.118 ± 0.026 | 0.00335 ± 0.0032
UCCUGGAUGUGCUUGCAUAGUUUUUAGUUA | 0.0127 ± 0.0066 | 0.00796 ± 0.0026
UCCUGGAUGUGCAUGCAUUGUAUUUAGUUA | 0.0212 ± 0.0051 | 0.00604 ± 0.0024
UCCUGGAUGUGGUUGCAUUGUAUUUAGUUA | 0.0353 ± 0.0089 | 0.00721 ± 0.0036
UCCUGGAUGUCGUUGCAUAGUAUAAAGUUA | 0.0728 ± 0.018 | 0.00407 ± 0.0022
UCCUGGAUCAGGAUGCAUAGUAUUUAGUAA | 0.128 ± 0.012 | 0.00364 ± 0.002
UCCUGGAUGAGCUUGCUUAGUAUUUUGUUA | 0.138 ± 0.021 | 0.00587 ± 0.0022
UCCUGGAACAGCUUGGUAAGUAUUUAGUUA | 0.115 ± 0.014 | 0.00498 ± 0.0019
UCCUGGAUGUGGUUGCAAAGUAUUUAGUUA | 0.0262 ± 0.0077 | 0.00983 ± 0.0026
UCCUGGAUGUGCUUGCAUAGUUUUUAGUAA | 0.0109 ± 0.0049 | 0.00391 ± 0.0027
UCCUGGAUGUCGAUGCAUAGUCUUUAGUUA | 0.0205 ± 0.0056 | 0.00627 ± 0.002
UCCUGCUACAGCUUGCAUAGUCAUUUAGUUA | 0.0225 ± 0.0089 | 0.00473 ± 0.002
UCCUGGAUGUCCUUGGUUAGUAUUUAGUUA | 0.0867 ± 0.022 | 0.00681 ± 0.0022
UCCUGGAUGUCGAUGCCUAGUAUUUAGUUA | 0.0127 ± 0.0028 | 0.00351 ± 0.0023
UCCUGGAUGUCGUUGCAUCGUAUUUAGUUA | 0.0281 ± 0.0074 | 0.00872 ± 0.0025
UCCUGGAUCAGCAAGCAUAGUAUUUAGUAA | 0.196 ± 0.016 | 0.00292 ± 0.0028
UCCUGGUACAGCUUCCUUAGUAUUUAGUUA | 0.288 ± 0.052 | 0.00854 ± 0.0031

Sequence | pre-steady-state target cleavage rate [1] | pre-steady-state target cleavage rate [2]
UCCUGGAUGAGCUAGCAUAGUAUUAAGUUA | 0.226 ± 0.023 | 0.00417 ± 0.0024
UCCUGGAUGUCCUAGCAUAGUAUUAAGUUA | 0.0366 ± 0.0077 | 0.00287 ± 0.0022
UCCUGGAUGUCGUUGCAUAGUAUCUUAGUUA | 0.0991 ± 0.021 | 0.00848 ± 0.0026
UCCUGGAUGUCGAAGCAUAGUAUCUAGUUA | 0.0263 ± 0.0077 | 0.00418 ± 0.0019
UCCUGGAUCAGCUUGCAUAGUCAUUUAGUUA | 0.0161 ± 0.0075 | 0.00581 ± 0.0023
UCCUGGAUGAGGUUGCAUAGUAUUUAGUAA | 0.0985 ± 0.018 | 0.004 ± 0.0027
UCCUGGAACAGCUUGCAUAGUAUUUAGUUC [g2:g23:cont:t1C] | 0.191 ± 0.024 | 0.00602 ± 0.0018
UCCUGGAUGAGCAUGCAUACUAUUUAGUUA | 0.0556 ± 0.011 | 0.00656 ± 0.0024
UCCUGGUACAGCUUGCAUAGUAUUAGUUA | 0.327 ± 0.053 | 0.00515 ± 0.003
UCCUGGAUGAGCAUGCAUAGUAUUAAGUUA | 0.22 ± 0.024 | 0.00547 ± 0.0024
UCCUGGAUGUGCUUGCAUUGUAAUUAGUUA | 0.0229 ± 0.0072 | 0.00338 ± 0.0033
UCCUGGAUGUCGAUGCAUAGUUUAUAGUUA | 0.00501 ± 0.0045 | 0.00379 ± 0.0026
UCCUGCUACAGCUUGUAUAGUAUUUAGUUA | 0.255 ± 0.015 | 0.00693 ± 0.0021
UCCUGGUACAGACUUGCAUAGUAUUUAGUUA | 0.228 ± 0.042 | 0.00755 ± 0.0044
UCCUGGAACAGCUUCCAUUGUAUUUAGUUA | 0.11 ± 0.019 | 0.00471 ± 0.0022
UCCUGGAUCAGCUUGCAUAGAUAUUUAGUUA | 0.0135 ± 0.004 | 0.00307 ± 0.0026
UCCUGGAACGCUUGCAUAGUAUUUAGUUA | 0.239 ± 0.015 | 0.00644 ± 0.0019
UCCUCCUUCAGCUUGCAUAGUAUUUUGUUA | 0.139 ± 0.021 | 0.00287 ± 0.002
UCCUGGAUGAGCUUGCAUAGAUAUUUAGUUA | 0.00786 ± 0.0038 | 0.00424 ± 0.0022
UCCUGCUACAGCUUGCAUAUUAUUUAGUUA | 0.11 ± 0.016 | 0.00413 ± 0.0024

Sequence | pre-steady-state target cleavage rate [1] | pre-steady-state target cleavage rate [2]
UCCUGGAACAGCUUGGAUUGUAUUUAGUUA | 0.0767 ± 0.011 | 0.00295 ± 0.0026
UCCUGGAUGUCGAUGCAUAGUUAUUAGUUA | 0.00565 ± 0.0033 | 0.0042 ± 0.0022
UCCUGGUACAGCUUGCAUAUGUAUUUAGUUA | 0.00566 ± 0.0049 | 0.00451 ± 0.0033
UCCUGGAUGUGCAUGCAUAGUAUUUUGUUA | 0.0798 ± 0.018 | 0.00327 ± 0.0032
UCCUGGAUGUGCUUGCAAUGUAUUUAGUUA | 0.0104 ± 0.005 | 0.0111 ± 0.0028
UCCUGGUACAGCUACGAUAGUAUUUAGUUA | 0.15 ± 0.016 | 0.00343 ± 0.0026
UCCUCCUACAGCUUGCAUAAUAUUUAGUUA | 0.292 ± 0.026 | 0.00352 ± 0.0022
UCCUGGUACAGCUUGGAUAGUUUUUAGUUA | 0.0597 ± 0.014 | 0.00594 ± 0.0035
UCCUGGAUGUCCUUGGAUAGUAUUAAGUUA | 0.207 ± 0.037 | 0.00484 ± 0.0024
UCCUGGGACAGCUUGCAUAGUAUUUAGUUA | 0.231 ± 0.024 | 0.0138 ± 0.0034
UCCUGGAUGUCCUGUGCAUAGUAUUUAGUUA | 0.0823 ± 0.025 | 0.0123 ± 0.0036
UCCUGGAACUGCUUGCAUAGUAUUAAGUUA | 0.173 ± 0.022 | 0.00346 ± 0.0024
UCCUGGAUCAGCUUGCAAGUAUUUAGUUA | 0.0793 ± 0.011 | 0.00478 ± 0.0023
UCCUGGAUGUGCUUGCUUAGUAUUUAGUAA | 0.0779 ± 0.014 | 0.00576 ± 0.0018
UCCUGGAUGUGCUUGCAAAGUUUUUAGUUA | 0.00595 ± 0.0038 | 0.0065 ± 0.0023
UCCUGGAUGUCGAAGCAUAGUAUAUAGUUA | 0.0508 ± 0.015 | 0.00342 ± 0.0022
UCCUGGAUGAGCUUGCAUAGGUAUUUAGUUA | 0.00411 ± 0.0031 | 0.00493 ± 0.0023
UCCUGGAUCAGCUUGCAUAGAUUUUAGUUA | 0.0267 ± 0.007 | 0.00395 ± 0.0023
UCCUGGAACAGCUUGCAUAGUAUUUAGUAA | 0.247 ± 0.021 | 0.00459 ± 0.002
UCCUGGUACAGCUUGGUAAGUAUUUAGUUA | 0.113 ± 0.018 | 0.00809 ± 0.0033

Reference: the supplement of paper PMC10338343
